Most compounds without a hit are left out; they make up all but 3.5% or so of the library.
MITF primary = MITF inhibitors, primary screen, biochemical, AlphaScreen, human | inhibition, % at 2.6 µM | 650,000 compounds, 0.91% hits | Microphthalmia-associated transcription factor (Homo sapiens), O75030 | AlphaScreen MITF homodimerization, bead proximity signal; in the data active means inhibition above about 50%
TEAD-YAP block = TEAD-YAP interaction inhibition, primary screen, TEAD-YAP interaction inhibitor project, luminescence, HEK-TIYL cells; 640,000 compounds, 1.4% hits; AID 1259422, 2018; inhibition, % at 9.12 µM; TEAD-Gal4/YAP UAS-luciferase luminescence; in the data active means inhibition above about 32%
GPR151 activ = activators of human GPR151, primary screen, cell-based, PathHunter beta-arrestin, luminescence; activation, % at 11.2 µM; 650,000 compounds, 1% hits; AID 1508602, 2020; G-protein coupled receptor 151 (Homo sapiens), Q8TDV0; PathHunter beta-arrestin GPR151 cells; in the data active means activation above about 4.9%
FBW7 activator = FBW7 E3 ligase activators, primary screen, biochemical, AlphaScreen, human; 650,000 compounds, 0.13% hits; AlphaScreen FBW7–phospho-cyclin E peptide binding, activator screen; AID 1259310, 2017; normalized activity (activation), % at 26.1 µM; in the data active means normalized activity above about 1.9%;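 further: purified mutant Fbw7 with reduced substrate affinity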
Target sequence (Q969H0 whole entry, looked up): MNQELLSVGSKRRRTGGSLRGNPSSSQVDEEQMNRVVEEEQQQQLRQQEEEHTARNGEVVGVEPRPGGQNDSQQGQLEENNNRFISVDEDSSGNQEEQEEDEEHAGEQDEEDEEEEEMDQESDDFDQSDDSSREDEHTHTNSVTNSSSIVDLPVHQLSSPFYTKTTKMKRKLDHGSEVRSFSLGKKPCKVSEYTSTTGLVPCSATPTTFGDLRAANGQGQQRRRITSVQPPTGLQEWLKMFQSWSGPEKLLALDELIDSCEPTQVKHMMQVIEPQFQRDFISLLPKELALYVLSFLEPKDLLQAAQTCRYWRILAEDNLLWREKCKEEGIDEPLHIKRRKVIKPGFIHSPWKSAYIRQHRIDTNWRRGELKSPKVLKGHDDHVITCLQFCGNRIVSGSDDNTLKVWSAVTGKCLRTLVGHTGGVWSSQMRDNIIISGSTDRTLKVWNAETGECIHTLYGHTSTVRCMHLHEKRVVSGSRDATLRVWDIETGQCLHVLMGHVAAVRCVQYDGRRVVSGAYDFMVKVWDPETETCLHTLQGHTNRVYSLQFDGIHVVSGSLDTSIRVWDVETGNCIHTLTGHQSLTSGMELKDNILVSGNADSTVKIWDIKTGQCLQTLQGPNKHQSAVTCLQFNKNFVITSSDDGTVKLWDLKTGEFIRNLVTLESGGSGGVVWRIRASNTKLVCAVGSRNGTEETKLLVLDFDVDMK
Numbers stand for hits; . = inactive.

SMILES	MITF primary	TEAD-YAP block	GPR151 activ	FBW7 activator
CC(=O)Nc1ccc(Nc2nc(Nc3ccc(-n4ccnc4)cc3)nc3c2ncn3-c2ccccc2)cc1	.	52	.	.
CC1=CC(=O)OC1Cc1ccncc1 (centres undefined)	.	40.6	.	.
COC(=O)CCCNc1nncc(-c2ccc3c(c2)OCO3)n1	.	34.7	.	.
COc1cc(C(=O)N2CCN(Cc3ccc(C)cc3)CC2)cc(OC)c1OC	.	.	.	.
Nc1c(C(=O)Nc2ccc(Cl)cn2)sc2nc3c(cc12)CCC3	.	94	.	.
Cc1ccc(S(=O)(=O)N(Cc2ccccc2)c2ccccc2C(=O)NCc2ccc(Cl)cc2)cc1	.	.	.	.
COc1cccc(C(=O)Nc2ccc(O)c(C)c2)c1	.	84	.	.
COc1cccc2sc(Nc3nnc(-c4ccccc4Cl)o3)nc12	.	46	.	.
COc1ccc(OC)c(CCNC(=O)c2cc3c(C)nc4ccccc4c3o2)c1	.	46	.	.
NC(=O)c1ccsc1NC(=O)CSc1nnc(-c2ccccc2)n1-c1ccccc1	.	44.7	.	.
COc1ccc(CNC(=O)c2cc3c(C)nc4ccccc4c3o2)c(OC)c1	.	34	.	.
O=C(O)CCNc1cc(N2CCC3(CC2)OCCO3)c2noc3c2c1C(=O)c1ccccc1-3	63	.	.	.
CCSC1=NSC2=NC(=O)/C(=C\c3ccc(Br)o3)C(=N)N12	83	.	.	.
Cc1ccc(-c2ccc3cnc(Nc4ccc(-n5cnc(N6CCOCC6)n5)cc4)nc3c2)cn1	.	.	.	2.3
Oc1cccc(-c2cnn3c(NCCc4cccnc4)ccnc23)c1	.	89.5	.	.
COc1ccc(COC(=O)c2cccc(S(=O)(=O)NCc3ccccc3)c2)cc1F	.	45.2	.	.
C=CCOc1ccc(/C=C2/C(=O)ON=C2C)cc1Br	.	.	.	.
Cc1ccc(CN2CCc3nnc(C(NS(C)(=O)=O)C(C)C)n3CC2)cc1C (centres undefined)	.	.	.	.
Cc1nc(Cl)cc(N/N=C/c2ccc(O)cc2O)n1	.	.	.	.
CC(C)n1cnc2c(Nc3ccc(N4CCOCC4)cc3)nc(Nc3cnccn3)nc21	.	32.3	.	.
COc1cccc(C(=O)Nn2c(-c3cccc(OC)c3)nc3ccccc3c2=O)c1	.	.	.	.
COc1ccc(CN2C(=O)N(c3ccccc3)C(=O)C2CC(=O)Nc2ccc(F)cc2)cc1 (centres undefined)	.	.	.	.
CC1CCCCC1Nc1ccc([N+](=O)[O-])cc1C#N (centres undefined)	.	.	.	.
CC(C)c1ccc2oc(-c3cccc(N)c3)nc2c1	.	65.0	.	.
CC1CCc2c(sc(NC(=O)CN3C(=O)NC4(CCCCC4)C3=O)c2C(N)=O)C1 (centres undefined)	.	.	.	.
SMILES	MITF primary	TEAD-YAP block	GPR151 activ	FBW7 activator
CC(C)CNC(=O)c1ccc2c(c1)CC(c1nc3ccc(-c4ccnc(N)n4)cc3[nH]1)CO2 (centres undefined)	.	.	.	2.3
CCOc1cc(C2C(C#N)=C(N)Oc3n[nH]c(-c4cccc([N+](=O)[O-])c4)c32)ccc1O (centres undefined)	.	.	.	.
Cc1ccsc1CCNC(=O)c1cc(S(=O)(=O)N2CCCCC2)c[nH]1	.	.	.	.
CC(=O)NC(c1ccc(Cl)cc1)c1ccc2cccnc2c1O (centres undefined)	.	89.8	.	.
Cc1ccc(Nc2nc(-c3cccs3)cs2)nc1	.	55.5	.	.
OC[C@@H]1CCCN1c1ccnc2c(-c3ccc(O)cc3)cnn12	.	94.8	.	.
OCc1ccc(-c2cnc3ccc(NC4CCC(O)CC4)nn23)cc1 (centres undefined)	.	51.3	.	.
COc1ccccc1NC(=O)c1oc2ccc3c(c2c1C)C(=O)CC(C)(C)O3	.	33	.	.
CCOC(=O)c1cc[n+](CC(=O)c2cccc([N+](=O)[O-])c2)cc1	.	.	.	.
Cc1ccc(CCC(=O)Nc2ncc(Cc3ccccc3F)s2)o1	.	51	.	.
O=C(Nc1ccc(Nc2cc(-n3ccnc3)ncn2)cc1)c1ccc(F)cc1F	.	.	.	.
Oc1ccc(-c2ncccn2)cc1CN1CCN(c2ccccc2F)CC1	.	.	.	.
CCOC(=O)N1CCN(S(=O)(=O)c2ccc(C(=O)Nc3ccc(C(C)=O)cc3)cc2)CC1	.	.	.	.
O=C(Cc1ccc(Br)cc1)Nc1ccc(-c2cn3c(n2)SCC3)cc1	.	.	.	.
N#CC1=C(N)OC2=C(CCC/C2=C/c2ccoc2)C1c1ccoc1 (centres undefined)	58	.	.	.
O=C(Nc1ccc(O)cc1C(=O)O)c1cccc([N+](=O)[O-])c1	53	.	.	.
CC(C)(C)c1csc(CN2CCN(CC(=O)Nc3ccccc3F)CC2)n1	.	.	.	.
O=C1Nc2ccc(F)cc2/C1=C/C1CC=CCC1 (centres undefined)	.	.	.	.
Cn1c(N/N=C\c2cccc(O)c2)cc(=O)n(C)c1=O	.	.	.	.
Cc1ncc(CO)c(/C=N/NC(=O)c2cc(O)c(O)c(O)c2)c1O	99	.	.	.
CC(C)CCNC(=O)C1CCN(S(=O)(=O)N2CCC3(CC2)OCCO3)CC1	.	.	.	.
COc1cc(C(=O)NN=C2CCCC2)cc(OC)c1OC	.	61.9	.	.
COc1ccccc1/C=C(\NC(=O)c1ccccc1)C(=O)Nc1cccc(O)c1	.	40	.	.
N#Cc1ccc(/C=N/NC(=O)c2ccccc2O)cc1	.	.	.	.
O=C(c1cccc(F)c1)N1CCC(Cn2cnc3ccccc32)CC1	.	.	.	.
SMILES	MITF primary	TEAD-YAP block	GPR151 activ	FBW7 activator
c1ccc(-n2cnc3c(Nc4ccc(N5CCOCC5)cc4)nc(Nc4ccccn4)nc32)cc1	.	58	.	.
CC(C)n1cnc2c(NCc3nc4ccccc4[nH]3)nc(N3CCOCC3)nc21	.	79	.	.
O=C(N1CCC[C@H](Cn2nc(-c3cccs3)ccc2=O)C1)C1(c2ccccc2)CC1	.	.	.	.
COc1cc(N)c(Cl)cc1C(=O)OCC(=O)NC1CCCCCCC1	.	.	.	.
Nc1nc(SCC(=O)N2CCCCC2)n[nH]1	.	.	.	.
Fc1cccc(-c2cnn3c(NCCc4cccnc4)ccnc23)c1	.	.	.	.
CCCSCCCNC(=O)CN1C(=O)c2cccnc2Oc2ccc(C)cc21	.	.	.	.
COc1cc(/C=C(\C#N)c2nc3ccccc3[nH]2)c(Br)cc1O	.	41	.	.
CN1CCN(c2cc(N3CCN(CCC#N)CC3)c([N+](=O)[O-])cc2F)CC1	.	.	.	.
CC(=O)Nc1ccc(NC(=O)CN2CCN(C)CC2)cc1	.	.	.	.
Cc1ccc(-c2noc(CCCCCN)n2)cc1	.	72	.	.

From PubChem
